For 34 compounds, Potency, activation and activity change, negative = inhibition results are on record in PubChem BioAssay (NCATS).

The target in assay [1] is Rap guanine nucleotide exchange factor 3 (Homo sapiens) (UniProt O95398). In words: Confirmatory qHTS for agonist of cAMP-regulated guanine nucleotide exchange factor 3 (EPAC1) (AID 1645881).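 Note: EPAC1 catalysed release of BODIPY-GDP from Rap1B seen as fluorescence loss; 100% = effect of cAMP agonist control; nearly all actives have a fitted effect of over 75% in size.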
Assay [2] shares this target. In words: Counterscreen qHTS for antagonist of cAMP-regulated guanine nucleotide exchange factor 3 (EPAC1) (AID 1645888).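 Note: fluorescence loss as bound BODIPY-GDP is released from Rap1B; % of control where 0% means no effect.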 In a few lines: (§1)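 Measured: fluorescence of BODIPY-GDP bound to Rap1B, which falls as exchange proceeds. Conditions include 50 uM competing GDP, 5 and 30 min reads, and a later cAMP challenge for antagonist detection.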
Assay [3] shares this target. Description: Counterscreen qHTS for agonist of cAMP-regulated guanine nucleotide exchange factor 3 (EPAC1) (AID 1645889). Note: % of control where 0% means no effect; nearly all actives have a fitted effect of over 40% in size. In a few lines: as §1
Background: Counterscreens check selectivity or assay interference.

Assay [4] concerns the target Rap guanine nucleotide exchange factor 4 (Homo sapiens) (UniProt Q8WZA2). In words: Confirmatory qHTS for agonist of cAMP-regulated guanine nucleotide exchange factor 4 (EPAC2) (AID 1645884). For activation: % is set by controls: 0 for no effect and ±100 for the full control effect.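 Note: nucleotide exchange releases bodipy-GDP from Rap1 and this lowers its fluorescence; nearly all actives have a fitted effect of over 65% in size.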 Note: potency is the fitted concentration of half-maximal effect. A general note: Quantitative high-throughput screening tests each substance at several concentrations.
The target is the same in assay [5]. Description: Confirmatory qHTS for antagonist of cAMP-regulated guanine nucleotide exchange factor 4 (EPAC2) (AID 1645885). For activity change, negative = inhibition: % is set by controls: 0 for no effect and ±100 for the full control effect. Note: nearly all actives have a fitted effect of over 25% in size. Note: potency is the fitted concentration of half-maximal effect.

Results filed as inconclusive are left out. Unmarked numbers belong to inactive results. Activity calls are given as the source filed them. Calls come from the whole dose curve; as a rule, active = well fitted curve in the direction sought with a large enough effect; inconclusive = small, poorly fitted or top-dose-only effect, or another doubt; inactive = no such curve, though single readings can be large; an effect the other way counts as inactive or inconclusive.

Sequence of Rap guanine nucleotide exchange factor 4 (Homo sapiens) (Q8WZA2 whole entry, looked up): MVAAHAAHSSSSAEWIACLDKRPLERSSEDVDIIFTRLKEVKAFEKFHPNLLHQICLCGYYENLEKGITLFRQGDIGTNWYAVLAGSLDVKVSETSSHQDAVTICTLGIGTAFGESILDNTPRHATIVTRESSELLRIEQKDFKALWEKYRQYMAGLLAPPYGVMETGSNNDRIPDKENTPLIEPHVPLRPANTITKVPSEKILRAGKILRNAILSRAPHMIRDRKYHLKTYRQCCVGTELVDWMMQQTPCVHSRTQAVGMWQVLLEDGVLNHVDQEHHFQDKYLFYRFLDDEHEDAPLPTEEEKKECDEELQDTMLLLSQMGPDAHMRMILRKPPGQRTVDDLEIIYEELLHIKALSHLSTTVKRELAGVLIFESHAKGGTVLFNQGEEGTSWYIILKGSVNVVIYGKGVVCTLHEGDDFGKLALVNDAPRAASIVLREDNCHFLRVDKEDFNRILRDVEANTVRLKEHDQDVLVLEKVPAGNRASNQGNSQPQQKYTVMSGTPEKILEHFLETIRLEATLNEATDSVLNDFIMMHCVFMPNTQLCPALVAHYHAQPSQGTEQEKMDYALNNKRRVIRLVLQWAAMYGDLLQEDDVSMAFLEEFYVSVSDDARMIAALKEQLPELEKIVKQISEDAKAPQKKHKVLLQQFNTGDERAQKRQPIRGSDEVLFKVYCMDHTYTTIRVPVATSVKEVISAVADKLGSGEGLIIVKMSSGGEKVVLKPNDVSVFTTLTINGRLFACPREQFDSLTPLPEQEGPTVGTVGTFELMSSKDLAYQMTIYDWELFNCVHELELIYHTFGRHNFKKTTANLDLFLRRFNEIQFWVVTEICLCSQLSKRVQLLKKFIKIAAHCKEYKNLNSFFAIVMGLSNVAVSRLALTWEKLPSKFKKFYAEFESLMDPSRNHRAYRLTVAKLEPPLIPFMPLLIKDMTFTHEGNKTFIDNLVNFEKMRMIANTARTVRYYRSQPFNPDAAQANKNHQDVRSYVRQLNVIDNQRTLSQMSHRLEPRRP
Sequence of Rap guanine nucleotide exchange factor 3 (Homo sapiens) (O95398 whole entry, looked up): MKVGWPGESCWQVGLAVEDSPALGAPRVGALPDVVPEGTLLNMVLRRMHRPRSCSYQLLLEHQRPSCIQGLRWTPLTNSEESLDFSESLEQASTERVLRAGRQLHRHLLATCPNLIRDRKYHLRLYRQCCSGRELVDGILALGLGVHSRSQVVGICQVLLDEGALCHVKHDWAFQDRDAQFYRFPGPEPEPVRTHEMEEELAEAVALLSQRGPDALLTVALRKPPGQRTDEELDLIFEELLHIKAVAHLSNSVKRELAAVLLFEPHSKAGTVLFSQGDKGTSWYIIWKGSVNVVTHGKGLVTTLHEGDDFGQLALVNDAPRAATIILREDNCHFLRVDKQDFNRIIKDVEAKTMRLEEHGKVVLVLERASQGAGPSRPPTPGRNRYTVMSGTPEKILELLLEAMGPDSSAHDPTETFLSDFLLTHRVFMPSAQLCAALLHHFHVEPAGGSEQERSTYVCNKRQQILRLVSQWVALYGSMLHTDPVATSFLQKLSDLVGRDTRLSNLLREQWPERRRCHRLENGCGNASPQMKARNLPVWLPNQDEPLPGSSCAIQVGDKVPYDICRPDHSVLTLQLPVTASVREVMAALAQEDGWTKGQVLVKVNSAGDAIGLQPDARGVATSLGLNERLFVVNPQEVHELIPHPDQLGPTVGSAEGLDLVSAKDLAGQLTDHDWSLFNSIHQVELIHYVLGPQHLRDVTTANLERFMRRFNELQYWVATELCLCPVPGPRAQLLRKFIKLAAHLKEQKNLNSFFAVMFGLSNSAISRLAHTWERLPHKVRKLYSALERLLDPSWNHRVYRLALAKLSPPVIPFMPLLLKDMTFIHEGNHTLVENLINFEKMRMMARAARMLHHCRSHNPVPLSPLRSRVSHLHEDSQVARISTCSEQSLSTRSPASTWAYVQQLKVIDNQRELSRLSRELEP

With `O=C(COc1ccc(F)cc1Br)NCC1COc2ccccc2O1` (configuration not stated), the Potency result in assay [1], in assay [2] and in assay [3] was “inactive” each time.
For the compound `Nc1nc(N)c2c(ccc3c2ccn3Cc2cccc([N+](=O)[O-])c2)n1`, in assay [4], the Potency was 100 µM (active).
For `C/C(=N\N(Cc1ccccc1)c1ccccc1)c1ccncc1`, in assay [4], the activation is -6.71% [at 17.1 µM, percent relative to cAMP agonist control]. The Potency result in assay [5] was “inactive”.
`O=C(Nc1cc(S(=O)(=O)N2CCCCC2)ccc1O)c1ccccc1NS(=O)(=O)c1ccc(F)c(F)c1`: the Potency in assay [4] is 0.282 µM (active). Besides, in assay [5], the Potency result is “inactive”. Besides, in assay [2], the activity change, negative = inhibition is -23% [at 30.8 µM].
On to `CC(=O)N(CCC(c1ccco1)C(C)C)Cc1ccc(OC(C)C)cc1` (configuration not stated), for which the Potency entry in assay [1] and in assay [3] was “inactive” each time.
Regarding `CCc1nc2c(OCc3ccc(C(F)(F)F)cc3)cccn2c1N(C)C(=O)CC(C)C`, the Potency entry in assay [1] and in assay [3] was “inactive” in each case.
`COc1cccc(-c2coc3c(C)c4oc(=O)c(CCC(=O)O)c(C)c4cc23)c1`: the Potency entry in assay [1], in assay [2] and in assay [3] was “inactive” each time.
Consider `CCC(C(=O)c1ccc2ncccc2c1)c1ccccc1` (configuration not stated), for which the Potency result in assay [1], in assay [2] and in assay [3] was “inactive” throughout.
For `CCCC(C(=O)Nc1ccc(S(=O)(=O)Nc2nccs2)cc1)c1ccccc1` (configuration not stated), the Potency entry in assay [1] is “inactive”. For the same compound, the activity change, negative = inhibition in assay [2] is -24.2% [at 30.8 µM]. The activation in assay [3] is 8.61% [at 30.8 µM].
Consider `O=C(N/N=C/c1ccc(O)c(O)c1)C1c2ccccc2Oc2ccccc21`, for which the Potency entry in assay [4] and in assay [5] was “inactive” each time.
Consider `CCC(=O)N(CCC(Cc1ccccc1)c1ccco1)Cc1ccco1` (configuration not stated), for which the Potency result in assay [1], in assay [2] and in assay [3] was “inactive” each time.
Consider `COC(=O)c1ccccc1C(=O)c1c(C)cc(C)cc1C`, for which the Potency result in assay [1] is “inactive”. Further, in assay [2], the activity change, negative = inhibition is 4.03% [at 30.8 µM]. The activation in assay [3] was 0.931% [at 30.8 µM].
As to `CCOc1ccc(N(Cc2ccc(OC)cc2)C(=O)c2ccco2)cc1`, the Potency entry in assay [1] and in assay [3] was “inactive” in each case.
For the compound `CCOC(=O)C1Oc2ccccc2C(c2ccc(OC)cc2)=C1C(=O)OC` (configuration not stated), the Potency result in assay [1] and in assay [3] was “inactive” in each case.
Turning to `COC(=O)c1ccc2nc(-c3cccc(Cl)c3)c(Cc3ccccc3)n2c1`, the Potency entry in assay [1] is “inactive”. For the same compound, in assay [2], the activity change, negative = inhibition is -21.2% [at 30.8 µM]. The activation in assay [3] was 15.5% [at 30.8 µM].
Consider `Cc1ccc(N(Cc2ccc([N+](=O)[O-])cc2)C(=O)c2ccco2)cc1C`, for which the Potency entry in assay [1], in assay [2] and in assay [3] was “inactive” in each case.
With `Cc1cc(C)c(S(=O)(=O)Nc2ccc3c(c2)CCC3)c(C)c1`, the Potency entry in assay [1] and in assay [3] was “inactive” each time.
`O=C(O)CCN1C(=O)/C(=C\c2cccc(OCC(=O)Nc3ccc(Cl)cc3)c2)SC1=S`: the Potency entry in assay [4], in assay [5] and in assay [2] was “inactive” in each case.
Consider `Cc1nc2ccccc2c(C)c1C(=O)c1ccccc1`, for which the Potency entry in assay [1] is “inactive”. For the same compound, in assay [3], the activation was -2.6% [at 30.8 µM].
With `CCc1ccc(N=C2NC(=O)/C(=C/c3ccc(OCC(=O)O)c(OC)c3)S2)cc1`, the Potency entry in assay [4], in assay [5] and in assay [2] was “inactive” in each case.
With `Cc1ccc(C(=O)N(Cc2ccco2)Cc2sccc2C)cc1`, the Potency result in assay [4], in assay [5] and in assay [2] was “inactive” in each case.
With `Cc1nc2c3cc(F)ccc3n(Cc3ccccc3F)c2s1`, the activation in assay [4] was 1.97% [at 17.1 µM, percent relative to cAMP agonist control]. Moreover, in assay [5], the Potency entry was “inactive”. Also, the activity change, negative = inhibition in assay [2] was -7.48% [at 30.8 µM].
Turning to `CCOC(=O)c1c(CC(C)C)csc1NC(C)=O`, the Potency result in assay [1] and in assay [3] was “inactive” each time.
Consider `O=C1Nc2ccccc2N=C(c2ccccc2)c2ccccc21`, for which the Potency result in assay [1] is “inactive”. In assay [3], the activation was 39.2% [at 30.8 µM].
In the case of `CCC(=O)N(CCC(c1ccc(C)cc1)c1ccco1)Cc1ccco1` (configuration not stated), the Potency result in assay [1] is “inactive”. Further, the activity change, negative = inhibition in assay [2] was -11.4% [at 30.8 µM]. For the same compound, in assay [3], the activation was 19.5% [at 30.8 µM].
On to `COC(=O)c1ccc2nc(-c3ccc(Cl)cc3)c(Cc3ccccc3OC)n2c1`, for which the Potency result in assay [1], in assay [2] and in assay [3] was “inactive” each time.
Turning to `COc1ccc(CN2C(=O)c3cccnc3C2O)cc1` (configuration not stated), the Potency entry in assay [1], in assay [2] and in assay [3] was “inactive” in each case.
Take `O=C(O)c1ccc(N/N=C/c2ccc(-c3ccc(Cl)cc3Cl)o2)cc1`: the Potency entry in assay [4], in assay [5] and in assay [2] was “inactive” in each case.
For the compound `CCCC/C=C/[C@H](c1ccccc1)[C@H](CO)Cc1cccnc1`, the Potency result in assay [1] and in assay [3] was “inactive” each time.
Turning to `CCC(=O)N(CCC(c1ccco1)C(C)C)Cc1ccccc1` (configuration not stated), the Potency result in assay [1] and in assay [3] was “inactive” each time.
On to `C/C(=N\O)C(=O)OC1CC(C)CCC1C(C)C` (configuration not stated), for which the Potency entry in assay [1] and in assay [3] was “inactive” in each case.
Turning to `CCOC(=O)C1=C(C)N(C)C(C)=C(C(=O)OCC)C1c1ccc(Cl)cc1`, the Potency entry in assay [1], in assay [2] and in assay [3] was “inactive” throughout.
In the case of `CCOC(=O)C1(C)C=C(Nc2ccc(C(N)=O)cc2)C(=O)N1c1ccccc1` (configuration not stated), the Potency entry in assay [4] and in assay [2] was “inactive” in each case. In addition, the Potency in assay [5] is 10.7 µM (active).
As for `CCC(CC)C(=O)Nc1nc(-c2ccc3c(c2)CCN3C(=O)C2CC2)c(C)s1`, the Potency entry in assay [1] is “inactive”. Besides, the activity change, negative = inhibition in assay [2] was -24% [at 30.8 µM]. Also, the activation in assay [3] was 26.5% [at 30.8 µM].
